# aSyn 5UTR act: Activators via SNCA 5'UTR binding, MLPCN | alpha-synuclein 5'UTR reporter, activators screen | activity score, % (tested at 7.5 µM), hits read low | actives 7.1% (n = 300,000) | AID 1814; in the data active = activity score below about -60%
# An asterisk follows results filed as active. A selection follows.
SMILES,aSyn 5UTR act
Cc1nonc1OCCCNc1ccc([N+](=O)[O-])cc1Cl,-84*
O=C(Nc1nc2c(s1)CCCC2=O)c1cnccn1,-88*
CC(=O)O[C@H]1C(=O)[C@]2(C)[C@H]([C@H](OC(=O)c3ccccc3)[C@]3(O)C[C@H](OC(=O)[C@H](O)[C@@H](NC(=O)c4ccccc4)c4ccccc4)C(C)=C1C3(C)C)[C@]1(OC(C)=O)CO[C@@H]1C[C@@H]2O,95
Cc1[nH]c2ccccc2c1/C=C/C(=O)c1ccccc1,-64*
CC(=C/c1ccc(C(C)C)cc1)/C=N/NC(=O)CSc1ccccn1,-164*
Cc1ccc(OCc2ccc(C(=O)Nc3nc4ccccc4n3Cc3ccccc3)o2)c([N+](=O)[O-])c1,61
CNC(=O)c1cc2c(s1)-c1ccccc1CC2,-133*
Cc1occc1C(=O)N/N=C/c1ccc2c(c1)OCO2,-67*
Cc1ccc(C)c(-c2[nH]ncc2CN2CCCC(CO)(Cc3ccccc3C)C2)c1 (configuration not stated),33
C=CCc1ccc(OCc2ccc(C(=O)O)o2)c(OC)c1,-121*
CC(C)CC(=O)Nc1cc2nn(-c3ccccc3)nc2cc1Cl,-135*
O=C(NC(=S)Nc1ncccn1)c1ccc(F)cc1,-203*
CCOc1cccc(/C=N/NC(=S)Nc2cc(S(=O)(=O)N3CCOCC3)ccc2N2CCOCC2)c1O,81
Fc1ccccc1CSc1nnc(-c2cccnc2)o1,-69*
CCN=c1scc(-c2ccco2)n1/N=C/c1ccc(OC)c(O)c1,-228*
COCCNC(=O)Cc1c(C)c2c(cc(C)c3c(C(C)(C)C)coc32)oc1=O,-116*
Cc1ccccc1NC(=O)CSC1=C(C#N)C(c2ccsc2)CC(=O)N1 (configuration not stated),-84*
Cc1cc(C)n2nc(C(=O)Nc3ccc4c(c3)CCC4)nc2n1,-101*
Cc1ccc(C(=O)CSc2nsc(C)c2C#N)cc1,-149*
CCCCC(=O)NC(c1ccc(Cl)cc1Cl)c1ccc2cccnc2c1O (configuration not stated),92
O=C(Nc1ccccn1)c1ccco1,-100*
CN(C)c1ccc(N=Nc2ccccc2C(=O)OCC(=O)N(C)C2CCCCC2)cc1,-135*
CC(=O)Nc1c(-c2ccc3ccccc3c2)nc2ccccn12,-124*
O=C(NCCSCc1ccco1)Nc1ccc(Cl)cc1,-134*
COc1ccc(N/C=C\C(=O)c2ccc3ccccc3c2)cc1,-212*
SMILES,aSyn 5UTR act
CCOc1ccc(NC(=O)c2cc(OC)nc3ccccc23)cc1,83
CCc1cc2cc(C(=O)Nc3ccc(C)cc3)sc2s1,-90*
CCc1ccc(C(=O)NC(=S)Nc2ccc3c(c2)OCCO3)cc1,-128*
CN(C)c1ccc(N/C=C/C(=O)c2ccco2)cc1,-105*
COc1ccc2nc(NC(=O)c3cccnc3SC)sc2c1,-130*
COc1cccc(OC)c1C(=O)Nc1ccc2c(c1)Cc1ccccc1-2,-105*
CCCC(=O)N(C)c1nnc(-c2ccc(OC)cc2)s1,-129*
CCOc1cc(/C=N/Nc2cccc(C(=O)O)c2)ccc1OC(=O)c1ccccc1,98
COc1ccc2cc1Oc1ccc(cc1)C[C@H]1c3c(cc4c(c3Oc3cc5c(cc3OC)CCN(C)[C@@H]5C2)OCO4)CCN1C,109
COC(=O)CCCNC(=O)c1ccc2oc(CCCc3ccccc3)nc2c1,-62*
Cc1nc2nc(-c3cccnc3)nn2c(C)c1Cl,-74*
CC(=O)OC(CC(=O)O)C[N+](C)(C)C (configuration not stated),68
N#Cc1c(-c2ccc(Cl)cc2)ccn2nc(C3CCCCC3)nc12,-164*
O=C(Nc1ccc(N2CCCC2)cc1)c1cccc(F)c1,-203*
COc1ccc(C(=O)Nc2cccc3cccnc23)cc1OC,-72*
COc1ccc(/C=C2\SC(=O)N(CCNC(=O)C3CCN(S(=O)(=O)c4cccs4)CC3)C2=O)cc1,-113*
COc1cc(/C=C/C(=O)c2cccc([N+](=O)[O-])c2)cc(OC)c1OC,-62*
CCSc1ncc(/C=N/Nc2ccc([N+](=O)[O-])cc2)n1C,-194*
O=[N+]([O-])c1cc(/C=N/O)ccc1Oc1ccccc1Cl,-65*
Cn1ccnc1SCC(=O)c1ccc2ccccc2c1,-71*
CCOc1ccc(C(=O)CSc2nnc(N)s2)cc1,-74*
CCc1ccc(NC(=O)C(=O)NCC2CCCO2)cc1 (configuration not stated),-137*
Cc1cccc(NC(=O)c2ccccn2)c1C,-112*
O=C(/C=C/c1c(F)cccc1Cl)Nc1ccncc1,-328*

# Compound activity: PubChem, Broad Institute
